Results on 28 molecules are retold here after PubChem BioAssay AID540256 (National Center for Advancing Translational Sciences (NCATS), 2011).

About 3,700 (1.2%) of roughly 300,000 compounds were called active. Where a call stands in place of a potency, no number is given. Another 20% or so got no clear call; they are omitted. Calls follow the shape of the full dose curve; tested in HEK293 cells. Many of the other results were omitted from the sample, so actives are more common in it than they were.
Potency is read from the fitted curve at half-maximal effect.

A short description of this test: qHTS for Inhibitors of binding or entry into cells for Lassa Virus. Also: nearly all actives have a fitted effect of over 50% in size. The conditions noted are these: Lassa virus pseudotype entry inhibition, cell reporter; series mostly up to 37.9 µM. On the technique in general: qHTS replaces the single test concentration by a dilution series.
`CCOc1ccc(-n2c(SCC(=O)Nc3cc(C(=O)O)ccc3Cl)nc3ccccc3c2=O)cc1`: the Potency entry is “inactive”. Take `S=C(NCc1ccc(Cl)cc1)NC1CCCCC1`: the Potency result was “inactive”. As for `COC(=O)C(C)Sc1nc2c(c(=O)n(C)c(=O)n2C)n1Cc1cccc(C)c1` (stereo not drawn), the entry is “inactive”. As for `Cc1ccc2c(=O)cc(C(=O)Nc3sc4c(c3C(=O)NCc3cccnc3)CCCC4)oc2c1`, the entry is “inactive”; as for `CCN(CC)S(=O)(=O)c1ccc(N(C)Cc2ccc(C(F)(F)F)cc2)nc1`, 4.47 µM (active); as for `CCC[C@@H]1C[C@@]1(CCC)[C@@H](NC(=O)c1ccccc1)c1ccc(C(=O)OC)cc1`, “inactive”. As for `CCOc1ccccc1/C=N/Nc1nc2ccccc2o1`, the entry is “inactive”; as for `Fc1cc(Br)ccc1NC(=S)Nc1cccnc1`, “inactive”; as for `COc1ccc(N2CCN(C(=O)COC(=O)c3cccc(S(=O)(=O)Nc4ccccc4OC)c3)CC2)cc1`, “inactive”.

As to `CC(C)CC(=O)c1c[nH]c(C(=O)NCc2ccccc2)c1`, the Potency was 7.94 µM (active). For `CCCCN1CC(COc2ccccc2)Oc2cccc(F)c2S1(=O)=O` (stereo not drawn), the Potency entry was “inactive”. To `Cc1ccc(S(=O)(=O)N2CCC(C(=O)N3CCCCCCC3)CC2)cc1` belongs “inactive”; to `COc1ccc(C(=O)Nc2ccccc2C(=O)N/N=C/c2ccccc2OC)cc1`, “inactive”. As for `COc1cc(Nc2nccc(-c3cnn4ncccc34)n2)cc(OC)c1`, the figure is 2.5 µM (active); as for `O=C(CN1CCSc2ccccc21)N1CCN(c2ccccc2)CC1`, “inactive”; as for `Cc1cccc(N2CCN(c3ccc(C(=O)O)cc3NC(=O)c3ccccc3F)CC2C)c1` (stereo not drawn), “inactive”.

For `Cc1c(NC(=O)C(C)OC(=O)c2c3c(nc4ccccc24)CCC(C)C3)c(=O)n(-c2ccccc2)n1C` (stereo not drawn), the Potency result is “inactive”. As for `CCNC(=O)CCc1nc(-c2ccc(C)cc2)no1`, the entry is “inactive”. Take `Cn1cc([N+](=O)[O-])c(C(=O)Nc2cnn(Cc3ccc(F)cc3)c2)n1`: the Potency entry was “inactive”. To `Cc1cccc(N=C2NN=C(c3c[nH]c4ccccc34)CS2)c1` belongs 14.6 µM (active); to `CCOC(=O)N1CCN(C(=O)C(=O)Nc2sc3c(c2C#N)CC(C)(C)OC3)CC1`, “inactive”.

Consider `O=C(Nc1ccccc1)Oc1cccc2cccnc12`, for which the Potency result is “inactive”.

`COc1ccc(C)cc1Nc1nc(C)nc2c1oc1ccccc12`: the Potency result was “inactive”. With `CC1=CC(C)(C)Nc2ccc(OC(=O)C(Cc3ccccc3)N3C(=O)C4CCCCC4C3=O)cc21` (stereo not drawn), the Potency was 1.12 µM (active). For the molecule `COc1cccc(-c2nnc(NC(=O)c3ccc(S(=O)(=O)N(CC(C)C)CC(C)C)cc3)o2)c1`, the Potency is 7.08 µM (active). Take `CCC(=O)N1CCN(c2ccccc2NC(=O)COc2cccc(C)c2C)CC1`: the Potency entry is “inactive”. To `C/C(=N\NC(=O)COc1ccc(C)cc1[N+](=O)[O-])c1ccc2c(c1)OCCO2` belongs “inactive”. To `CCOC(=O)c1c(S(=O)(=O)Nc2cccc(Cl)c2)c(C)n(C)c1C` belongs “inactive”.
